Most compounds without a hit are left out; they make up all but 1.8% or so of the library.
PfHsp40 rescue: restores yeast growth despite PfHsp40 toxicity; S. cerevisiae expressing PfHsp40, growth rescue, ATP luminescence; growth rescue, % at 12.5 µM; hit rate 0.68% among 340,000; AID 504582; in the data active = growth rescue above about 28%, passing the limit was not always enough;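 also: yeast W303a lacking pdr1 and pdr3 grown in galactose medium; growth measured after three days at 30 °C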
PriA SSB inh: K. pneumoniae PriA-SSBct interaction inhibition; AlphaScreen SSBct-PriA binding, biotinylated peptide; inhibition, % at 33 µM; hit rate 0.6% among 430,000; in the data active = inhibition mostly above about 37%, no sharp cut-off; inactive = mostly below about 20%;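 also: plate controls were negative control peptide for no effect and reference peptide for full effect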
MazF activator: MazEF (E. coli) toxin RNase activation; P0AE70; FAM/BHQ RNA-DNA oligo cleavage fluorescence, 5 h; activation, % at 20 µM; hit rate 0.32% among 350,000; AID 504720; in the data active = activation above about 50%
Target sequence (P0AE70 whole entry, looked up): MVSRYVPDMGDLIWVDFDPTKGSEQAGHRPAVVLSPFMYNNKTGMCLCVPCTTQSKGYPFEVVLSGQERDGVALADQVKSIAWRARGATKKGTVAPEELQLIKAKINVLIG
PrP 5UTR inh: inhibition of PrP 5' UTR reporter expression. AID 488862. hit rate 0.35% among 340,000. inhibition, % (test concentration not listed). cell-based PrP 5' UTR mRNA reporter, plate reader; in the data active = inhibition above about 52%; also: 0 = median of the neutral control wells
PrPC surface inh: cell surface PrPC inhibition, primary TR-FRET screen; P04156; TR-FRET read-out; inhibition, % at 13.8 µM; hit rate 0.43% among 370,000; AID 720596; in the data active = inhibition above about 24%; also: 0% = median of the test wells and 100% = reference compound wells
* = called active by the depositor; · = no result shown; ! = not confirmed by another sample.

SMILES | PfHsp40 rescue | PriA SSB inh | MazF activator | PrP 5UTR inh | PrPC surface inh
COc1ccc(S(N)(=O)=O)cc1C(=O)NCCCN1CCN(c2ccccc2OC)CC1 | 1 | 2 | 12 | -12 | -4
CCCCNc1c([N+](=O)[O-])cc(C)cc1[N+](=O)[O-] | 0 | 76* | -7 | -28 | -1
CC(C)CNS(=O)(=O)c1ccc2nc(NC(=O)c3ccccc3Cl)sc2c1 | · | 41* | · | · | ·
c1ccc(Cn2cc(-c3cccnc3)cn2)cc1 | 553* | 3 | 5 | -19 | 0
CN(C)S(=O)(=O)Oc1cccc(C(=O)Nc2ccccc2Cl)c1 | 0 | -9 | -4 | -46 | 4
COc1cccc(NC(=O)c2ccc(-c3ccc([N+](=O)[O-])cc3)o2)c1 | 1 | 9 | 276* | -39 | -16
CCCN1CCCc2cc(CCNC(=O)c3cccc(C)c3)ccc21 | · | 59* | · | · | ·
O=C(Oc1ccc(F)cc1C(=O)/C=C/c1cccs1)c1cccc([N+](=O)[O-])c1 | 0 | 6 | -3 | -46 | -11
CC1=C(C(=O)c2ccccc2)C(c2ccc(N3CCOCC3)cc2)NC(=O)N1 (stereo not given) | 0 | -2 | 9 | -13 | 8
C(=C\c1ccccc1)/CSc1nnc(-c2ccccn2)n1Cc1ccco1 | 1 | 68* | 2 | -20 | -10
CCCN1CCCc2cc(CCNS(=O)(=O)c3cc(C)ccc3OCC)ccc21 | · | 71* | · | · | ·
CCOC(=O)c1ccc(N2C(=O)CC(N3CCCC(C)C3)C2=O)cc1 (stereo not given) | 585* | -2 | -1 | -9 | 8
Oc1ccc2c3c1O[C@H]1c4oc5ccccc5c4C[C@@]4(O)[C@@H](C2)N(CC2CC2)CC[C@]314 | 34* | 2 | 16 | 17 | 1
O=C(COC(=O)c1ccc(O)cc1)Nc1nnc(-c2ccccc2)o1 | · | 59* | · | · | ·
COc1ccc(OC)c(NC(=O)CSc2nnc(Cc3cccn3C)n2Cc2ccccc2)c1 | · | 39* | · | · | ·
CC1CC(C)CN(c2oc(Cc3ccccc3)nc2C#N)C1 (stereo not given) | 1 | 55* | -5 | -19 | -1
O=[N+]([O-])c1ccc(C[n+]2cccc3ccc4cccnc4c32)cc1 | 2 | 90* | 8 | -10 | -37
COc1ccccc1C(=O)NCCCNC(=O)c1ccccn1 | 0 | -23 | 16 | -21 | -2
COc1cccc(CNC(=O)Cn2ncn3cccc3c2=O)c1OC | -2 | 0 | 71* | -44 | 2
Cc1cccc(C)c1NC(=O)c1nc(S(=O)(=O)Cc2ccccc2)ncc1Cl | 98* | -7 | 29 | -29 | 3
COc1ccc(N(CC(=O)NCCSc2ccccn2)S(C)(=O)=O)cc1 | -1 | -8 | -4 | -7 | 0
N#CCCn1cc(C(=O)Nc2ccccc2Cl)c(-c2ccc(F)cc2)n1 | 47* | -12 | 1 | -10 | 7
CC(=O)Nc1ccc(-c2csc(N/N=C(/C)c3ccccc3)n2)cc1 | 90* | · | 10 | -26 | -5
N#CSCc1ccc(O)c2ncccc12 | · | 111* | · | · | ·
O=C(NCCCN1CCOCC1)Nc1ccccc1F | · | 7 | · | · | ·
SMILES | PfHsp40 rescue | PriA SSB inh | MazF activator | PrP 5UTR inh | PrPC surface inh
CCOC(=O)CSc1nc2cc3c(cc2cc1C)OCO3 | -2 | -6 | -1 | -28 | 1
CCCN1C(=O)/C(=C/c2cc(C)n(C)c2C)SC1=Nc1ccc(OC)cc1 | 0 | 16 | -1 | -6 | -8
O=C(c1c[nH]c2ccccc12)N1CCC(CSCc2ccco2)CC1 | · | 35* | · | · | ·
Cc1ccc(S(=O)(=O)N2C(=O)CCC2C(=O)Nc2ccc3c(c2)OCCO3)cc1 (stereo not given) | 1 | 96* | 1 | -14 | 4
CC(C)N1CCc2c(sc(NC(=O)Cc3ccccc3)c2C(N)=O)C1 | 1 | -1 | 5 | -18 | -3
O=[N+]([O-])c1ccccc1NC(=S)NN=Cc1ccc(O)c(O)c1 | · | 42* | · | · | ·
Cc1cc(OCC(=O)NCc2cccnc2)c2c(C)c(Cc3ccccc3)c(=O)oc2c1 | -2 | -2 | 19 | 0 | 1
Cn1cccc1Cc1nnc(SCC(=O)Nc2ccc3c(c2)OCO3)n1-c1ccc(Cl)cc1 | · | 87* | · | · | ·
CCOC(=O)/C(=C/C=C1\Sc2cc(C)c(C)cc2N1CC)C(C)=O | 1 | 2 | -373 | -1 | -5
Oc1ccc(Cc2ccccc2)c2cccnc12 | · | 9 | -24 | · | -3
CCOc1nc(Nc2cc(Cl)ccc2OC)nc(OCC)n1 | -1 | -9 | -8 | -10 | -2
COc1ccc(-c2cc(-c3nc4ccccn4c3NCc3ccccc3)ccc2OC)cc1 | 1 | -3 | -13 | 16 | 85*
O=C(NC(=S)N1CCCc2ccccc21)c1ccccc1 | 0 | 42*! | 6 | -48 | -2
CCOc1ccc(S(=O)(=O)NCCc2ccc3c(c2)CCCN3C)cc1 | · | 31 | · | · | ·
Cc1cc(N2CCOCC2)nc(SCC(=O)c2ccccc2)n1 | 1 | 11 | 4 | -14 | 9
O=C(CSc1nnc2ccc(-c3cccc([N+](=O)[O-])c3)nn12)N1CCOCC1 | · | -18 | · | · | ·
O=C(Cn1nnc(-c2ccccc2Cl)n1)N/N=C/c1ccc2c(c1)OCO2 | 60* | · | 3 | -9 | 9
CC1CCN(C(=O)Cn2cc(C#N)c3ccccc32)CC1 | 1 | -11 | 1 | -18 | -2
COCCn1c(C)cc(C2=NNC(=Nc3ccccc3)SC2)c1C | 0 | 10 | -4 | -59 | 1
O=C(Cn1ccc(NC(=O)OCc2ccccc2)nc1=O)NCc1ccc2c(c1)OCO2 | 1 | -16 | 58* | -11 | 3
COc1ccc(S(=O)(=O)N2CCCCC2)cc1NC(=O)c1ccc2c(c1)OCO2 | -2 | -11 | 2 | -25 | -2
COCCN1CC(=O)N(c2cccc(C)c2C)C(c2ccc(Cl)cc2)C1=O (stereo not given) | 0 | -22 | 2 | -13 | 2
COc1ccc(OC)c(NC(=O)CSc2nnc(Cc3cccn3C)n2CCc2ccccc2)c1 | 1 | 33 | -1 | -11 | 3
NC(=O)c1nccc2ccccc12 | 0 | -11 | 5 | -19 | -1
COc1cc(OC)cc(C(=O)N2CCN(CC(F)(F)F)CC2)c1 | · | 4 | · | · | ·
SMILES | PfHsp40 rescue | PriA SSB inh | MazF activator | PrP 5UTR inh | PrPC surface inh
O=C(NN=Cc1ccc(O)c([N+](=O)[O-])c1)c1ccccc1-n1cccc1 | · | -4 | · | · | ·
COc1ccc(Cl)cc1NC(=O)CN(C)C(=O)c1ccc(OCc2ccccc2)c(OC)c1 | 0 | 1 | -5 | 7 | 1
Cc1ccccc1C(=O)OCC(=O)N1CC(=O)Nc2ccccc21 | · | · | 4 | · | 4
CS(=O)(=O)N1N=C(c2cccs2)CC1c1ccc2nccnc2c1 (stereo not given) | · | 62* | · | · | ·
O=C(COc1ccccc1Cl)Nc1ccc2c(c1)OCO2 | 1 | -6 | 0 | -68 | 9
Nc1nn2cc(-c3ccc(Br)cc3)nc2c2ccccc12 | 91* | -1 | 6 | -83 | 13
COC(=O)c1c(NC(=O)CSc2nnc(CNc3ccc(Cl)cc3)o2)sc(C)c1C | 51* | 11 | -6 | -7 | 2
O=c1[nH]c(/C=C/c2ccc(Br)cc2)nc2ccccc12 | -1 | -6 | -123 | -67 | 0
Cc1cc(C)n(-c2ccc(N3CCN(S(=O)(=O)Cc4ccccc4)CC3)nn2)n1 | · | 12 | · | · | ·
CCOc1ccc(CNC(=S)NCc2ccc(OCC)cc2)cc1 | -1 | -7 | -5 | -4 | 0
